Data as given in PubChem BioAssay.
Where “and” joins values, the source holds several entries; their conditions need not be identical. Identical values can stand only once. Calls of active or inactive are those of the source.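 Rule for the calls: active = thallium flux through the channel raised or lowered by more than 3 SD from vehicle-only wells, actives on both sides; inactive = the rest.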

Key:
Test in all cases: modulators of BK channel variants, profiling panel, selectivity assay, cell-based, U2OS BacMam, thallium flux, beta subunits (AID 1259406);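 note: initial slope of Thallos dye fluorescence rise after thallium is added; log ratio against the mean of 0.3% DMSO vehicle wells on the same plate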
F380Y = details: at 30 µM
F380Y/beta1 = details: at 30 µM
F380Y/beta2Delta = details: at 30 µM
F380Y/beta4 = details: at 30 µM
[1] = molecular target: Calcium-activated potassium channel subunit alpha-1 (Homo sapiens) + Leucine-rich repeat-containing protein 26 (Homo sapiens) (UniProt Q12791+Q2I0M4); details: F380Y/Slo1WT/gamma1, at 30 µM
R275C = details: at 30 µM
R275C/beta1 = details: at 30 µM
R275C/beta2Delta = details: at 30 µM
R275C/beta4 = details: at 30 µM
R275C/Slo1WT/beta2 = details: at 30 µM

Measured: log fold change Tl+ flux

Sequence of Calcium-activated potassium channel subunit alpha-1 (Homo sapiens) + Leucine-rich repeat-containing protein 26 (Homo sapiens) (Q2I0M4 whole entry, looked up, one chain of several): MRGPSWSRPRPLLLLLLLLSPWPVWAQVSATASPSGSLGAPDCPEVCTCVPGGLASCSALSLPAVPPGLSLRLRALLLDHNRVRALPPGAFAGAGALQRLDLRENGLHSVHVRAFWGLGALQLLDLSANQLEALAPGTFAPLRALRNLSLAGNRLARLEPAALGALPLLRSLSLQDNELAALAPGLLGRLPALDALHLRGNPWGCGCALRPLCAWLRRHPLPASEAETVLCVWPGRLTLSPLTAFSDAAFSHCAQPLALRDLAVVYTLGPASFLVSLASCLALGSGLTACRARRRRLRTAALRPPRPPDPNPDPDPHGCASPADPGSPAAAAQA

NS(=O)(=O)Cc1noc2ccccc12
inactive: F380Y 0.00455 | F380Y/beta1 -0.0156 | F380Y/beta2Delta -0.0343 | F380Y/beta4 -0.0562 | [1] 0.00637 | R275C -0.021 | R275C/beta1 0.0189 | R275C/beta2Delta -0.0477 | R275C/beta4 0.00838 | R275C/Slo1WT/beta2 -0.0027

Cc1cnc(NC(=O)C2=C(O)c3ccccc3S(=O)(=O)N2C)s1
inactive: F380Y -0.00196 | F380Y/beta1 -0.0291 | F380Y/beta2Delta 0.0267 | F380Y/beta4 0.0475 | [1] 0.0367 | R275C -0.0331 | R275C/beta1 0.00607 | R275C/beta2Delta 0.00306 | R275C/beta4 0.00145 | R275C/Slo1WT/beta2 0.0334

C[C@@H]1CN(CCCn2c3ccccc3c3ccccc32)C[C@H](C)N1
active: F380Y 0.145 | F380Y/beta1 0.208 | F380Y/beta2Delta 0.138 | F380Y/beta4 0.64 | R275C 0.377 | R275C/beta1 0.219 | R275C/beta2Delta 0.146 | R275C/beta4 0.312
inactive: [1] 0.0245 | R275C/Slo1WT/beta2 0.00517

CC(c1cc2ccccc2s1)N(O)C(N)=O (stereo not given)
inactive: F380Y -0.00504 | F380Y/beta1 0.00537 | F380Y/beta2Delta 0.0219 | F380Y/beta4 0.0185 | [1] 0.0287 | R275C 0.00217 | R275C/beta1 0.0284 | R275C/beta2Delta 0.0541 | R275C/beta4 -0.0188 | R275C/Slo1WT/beta2 0.0381

CCc1c(C)[nH]c2c1C(=O)C(CN1CCOCC1)CC2 (stereo not given)
inactive: F380Y 0.0409 | F380Y/beta1 0.015 | F380Y/beta2Delta 0.0445 | F380Y/beta4 -0.00138 | [1] -0.0511 | R275C 0.0162 | R275C/beta1 -0.0312 | R275C/beta2Delta 0.0494 | R275C/beta4 -0.0175 | R275C/Slo1WT/beta2 0.00393

CCc1nn(CCCN2CCN(c3cccc(Cl)c3)CC2)c(=O)n1CCOc1ccccc1
active: F380Y -0.403 | F380Y/beta1 -0.178 | F380Y/beta2Delta -0.507 | F380Y/beta4 -0.446 | R275C/beta1 0.378 | R275C/beta2Delta 0.156 | R275C/beta4 0.207
inactive: [1] 0.00963 | R275C -0.055 | R275C/Slo1WT/beta2 -0.00757

CC(C)(C)C(O)/C=C/c1ccc2c(c1)OCO2 (stereo not given)
inactive: F380Y -0.0156 | F380Y/beta2Delta -0.034 | F380Y/beta4 0.0193 | [1] 0.00833 | R275C -0.0106 | R275C/beta1 0.0195 | R275C/beta2Delta -0.0731 | R275C/beta4 -0.0258 | R275C/Slo1WT/beta2 -0.0107
active: F380Y/beta1 0.105

CC(C)(O)c1ccccc1CC[C@@H](SCC1(CC(=O)O)CC1)c1cccc(/C=C/c2ccc3ccc(Cl)cc3n2)c1
active: F380Y 0.278 | F380Y/beta1 0.853 | F380Y/beta2Delta 0.312 | F380Y/beta4 0.64 | [1] 0.354 | R275C 0.131 | R275C/beta1 0.782 | R275C/beta2Delta 0.293 | R275C/beta4 0.977 | R275C/Slo1WT/beta2 0.13

CN1CCN(c2c(F)cc3c(=O)c(C(=O)O)cn4c3c2SCC4)CC1
inactive: F380Y 0.0311 | F380Y/beta1 0.0284 | F380Y/beta2Delta 0.0235 | F380Y/beta4 -0.00383 | [1] 0.0303 | R275C -0.068 | R275C/beta1 0.019 | R275C/beta2Delta 0.0239 | R275C/beta4 0.00729 | R275C/Slo1WT/beta2 -0.0231

CCOC(=O)[C@H](CCc1ccccc1)N[C@@H](C)C(=O)N1[C@H](C(=O)O)C[C@@H]2CCC[C@@H]21
inactive: F380Y -0.0209 and 0.0487 | F380Y/beta1 -0.00638 and 0.058 | F380Y/beta2Delta 0.0153 and 0.0206 | F380Y/beta4 0.00789 and 0.00803 | [1] -0.0126 and 0.00594 | R275C 0.0107 and 0.01 | R275C/beta1 -0.0118 and -0.0507 | R275C/beta2Delta -0.0152 and 0.00655 | R275C/beta4 0.00822 and 0.0154 | R275C/Slo1WT/beta2 -0.0515 and 0.000239

O=C(O)/C=C/c1ccc(Cn2ccnc2)cc1
inactive: F380Y 0.00524 | F380Y/beta1 0.0144 | F380Y/beta2Delta -0.0133 | F380Y/beta4 0.00948 | [1] -0.0199 | R275C 0.0013 | R275C/beta1 0.0161 | R275C/beta2Delta 0.00561 | R275C/beta4 -0.0096 | R275C/Slo1WT/beta2 0.0187

Cc1c(O)cccc1C(=O)N[C@@H](CSc1ccccc1)[C@H](O)CN1C[C@H]2CCCC[C@H]2C[C@H]1C(=O)NC(C)(C)C
inactive: F380Y 0.0722 | F380Y/beta1 0.0513 | F380Y/beta2Delta -0.0274 | F380Y/beta4 0.0671 | [1] 0.0165 | R275C -0.105 | R275C/beta2Delta -0.0795 | R275C/beta4 -0.0349 | R275C/Slo1WT/beta2 -0.0218
active: R275C/beta1 0.237

O=C1[C@H]2CCCC[C@H]2C(=O)N1CCCCN1CCN(c2nsc3ccccc23)CC1
active: R275C/beta1 0.107
inactive: F380Y 0.0537 | F380Y/beta1 0.0543 | F380Y/beta2Delta 0.0368 | F380Y/beta4 0.0464 | [1] -0.0162 | R275C -0.0177 | R275C/beta2Delta 0.0344 | R275C/beta4 0.0306 | R275C/Slo1WT/beta2 -0.00391

CCCc1nc(C)c2c(=O)[nH]c(-c3cc(S(=O)(=O)N4CCN(CC)CC4)ccc3OCC)nn12
inactive: F380Y -0.00852 | F380Y/beta1 0.00246 | F380Y/beta2Delta 0.0398 | F380Y/beta4 0.0304 | [1] 0.0127 | R275C -0.0462 | R275C/beta1 0.019 | R275C/beta2Delta 0.017 | R275C/beta4 -0.00355 | R275C/Slo1WT/beta2 0.00306

Nc1nc(F)nc2c1ncn2[C@@H]1O[C@H](CO)[C@@H](O)[C@@H]1O
inactive: F380Y 0.0242 | F380Y/beta1 -0.00658 | F380Y/beta2Delta 0.0109 | F380Y/beta4 -0.0895 | [1] -0.000905 | R275C -0.0205 | R275C/beta1 -0.0181 | R275C/beta2Delta -0.00769 | R275C/beta4 -0.0294 | R275C/Slo1WT/beta2 -0.0303

C#C[C@]1(O)CC[C@H]2[C@@H]3[C@H](C)CC4=C(CCC(=O)C4)[C@H]3CC[C@@]21C
inactive: F380Y 0.0382 | F380Y/beta2Delta 0.02 | F380Y/beta4 0.0383 | R275C -0.0625 | R275C/beta2Delta 0.0649 | R275C/beta4 0.0734 | R275C/Slo1WT/beta2 0.0272
active: F380Y/beta1 0.123 | [1] 0.094 | R275C/beta1 0.155

COc1ccccc1OCC(O)CN1CCN(CC(=O)Nc2c(C)cccc2C)CC1 (stereo not given)
inactive: F380Y 0.091 | F380Y/beta1 0.0232 | F380Y/beta2Delta 0.0304 | F380Y/beta4 -0.01 | [1] -0.0153 | R275C -0.0477 | R275C/beta1 0.0435 | R275C/beta2Delta 0.00123 | R275C/beta4 0.0205 | R275C/Slo1WT/beta2 0.0142

Cc1ncc([N+](=O)[O-])n1CC(O)CCl (stereo not given)
inactive: F380Y -0.0142 | F380Y/beta1 -0.0206 | F380Y/beta2Delta -0.0158 | F380Y/beta4 -0.0171 | [1] -0.013 | R275C 0.00346 | R275C/beta1 -0.0317 | R275C/beta2Delta -0.0154 | R275C/beta4 -0.0435 | R275C/Slo1WT/beta2 -0.016

CC(C)(C#N)c1cc(Cn2cncn2)cc(C(C)(C)C#N)c1
inactive: F380Y 0.0287 | F380Y/beta1 0.000378 | F380Y/beta2Delta 0.0269 | F380Y/beta4 -0.0138 | [1] 0.043 | R275C -0.0232 | R275C/beta1 0.00836 | R275C/beta2Delta 0.00182 | R275C/beta4 -0.00704 | R275C/Slo1WT/beta2 -0.000892

CC1(C)O[C@@H]2C[C@H]3[C@@H]4C[C@H](F)C5=CC(=O)C=C[C@]5(C)[C@@]4(F)[C@@H](O)C[C@]3(C)[C@]2(C(=O)CO)O1
active: F380Y 0.2 | F380Y/beta1 0.211 | F380Y/beta2Delta 0.13 | F380Y/beta4 0.186 | R275C/beta1 0.14 | R275C/beta2Delta 0.157
inactive: [1] 0.0484 | R275C 0.0785 | R275C/beta4 0.0574 | R275C/Slo1WT/beta2 0.0265

CCCN1CCCC[C@H]1C(=O)Nc1c(C)cccc1C
inactive: F380Y 0.0271 | F380Y/beta1 0.0176 | F380Y/beta2Delta 0.0505 | F380Y/beta4 0.0334 | [1] -0.0126 | R275C 0.0086 | R275C/beta1 0.0221 | R275C/beta2Delta 0.0105 | R275C/beta4 0.0113 | R275C/Slo1WT/beta2 0.0315

NCC1CCC(C(=O)Oc2ccc(CCC(=O)O)cc2)CC1 (stereo not given)
inactive: F380Y -0.0268 | F380Y/beta1 -0.0246 | F380Y/beta2Delta -0.0278 | F380Y/beta4 -0.00261 | [1] 0.0182 | R275C -0.0458 | R275C/beta1 0.036 | R275C/beta2Delta 0.00228 | R275C/beta4 -0.0367 | R275C/Slo1WT/beta2 -0.00395

COC(=O)C1=C(C)NC(C)=C(C(=O)OC(C)C)C1c1cccc2nonc12 (stereo not given)
active: F380Y/beta1 0.106 | F380Y/beta4 -0.107
inactive: F380Y 0.00609 | F380Y/beta2Delta -0.0966 | [1] 0.00177 | R275C -0.0742 | R275C/beta1 -0.015 | R275C/beta2Delta -0.0967 | R275C/beta4 -0.00531 | R275C/Slo1WT/beta2 -0.0356

OCc1cccnc1
inactive: F380Y -0.0134 | F380Y/beta1 -0.0115 | F380Y/beta2Delta 0.033 | F380Y/beta4 0.017 | [1] -0.0204 | R275C -0.0301 | R275C/beta1 -0.00726 | R275C/beta2Delta -0.015 | R275C/beta4 -0.00528 | R275C/Slo1WT/beta2 0.0162

C[C@@H]1C[C@H]2[C@@H]3C[C@H](F)C4=CC(=O)C(Cl)=C[C@]4(C)[C@@]3(F)[C@@H](O)C[C@]2(C)[C@@]1(O)C(=O)CO
inactive: F380Y 0.0685 | F380Y/beta1 0.0734 | F380Y/beta2Delta -0.0145 | [1] 0.0637 | R275C 0.0158 | R275C/beta2Delta 0.0934 | R275C/Slo1WT/beta2 0.0468
active: F380Y/beta4 0.131 | R275C/beta1 0.354 | R275C/beta4 0.148
